Measurements published in PubChem BioAssay AID1851 (National Center for Advancing Translational Sciences (NCATS), 2009).
“And” between values parts separate entries of the source, which are not always exact repeats. Equal values may be shown once. About 4,000 (25%) of roughly 16,000 compounds were called active. Inconclusive results (about 26%) are left out. These entries were drawn from the full list. Values without a mark were called inactive. Calls follow the shape of the dose curve; as a rule, active = well fitted curve in the direction sought with a large enough effect; inconclusive = small, poorly fitted or top-dose-only effect, or effect the other way; inactive = no such curve, though single readings can be large or run the other way.

target: Cytochrome P450 2C9 (Homo sapiens) (UniProt P11712); assay: Cytochrome panel assay with activity outcomes; conditions: recombinant CYP, pro-luciferin dealkylation, luminescence, p450-cyp2c9; series mostly up to 57.1 µM
Sequence (P11712 whole entry, looked up): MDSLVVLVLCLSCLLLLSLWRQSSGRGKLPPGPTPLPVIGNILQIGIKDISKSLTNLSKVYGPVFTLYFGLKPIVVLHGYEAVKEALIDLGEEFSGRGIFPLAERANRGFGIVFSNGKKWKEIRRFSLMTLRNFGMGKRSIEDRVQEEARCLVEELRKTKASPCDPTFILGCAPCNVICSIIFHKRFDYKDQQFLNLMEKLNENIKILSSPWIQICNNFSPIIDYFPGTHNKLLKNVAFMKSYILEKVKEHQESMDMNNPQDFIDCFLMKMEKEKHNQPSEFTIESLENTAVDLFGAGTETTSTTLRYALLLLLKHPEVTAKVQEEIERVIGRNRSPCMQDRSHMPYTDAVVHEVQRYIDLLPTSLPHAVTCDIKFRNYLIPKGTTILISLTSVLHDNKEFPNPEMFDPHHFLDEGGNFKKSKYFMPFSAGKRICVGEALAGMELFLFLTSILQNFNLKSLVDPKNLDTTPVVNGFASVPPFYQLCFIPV
% is scaled to controls: 0 for no effect and ±100 for the full control effect.

For `CC(C)NC(=O)N1CCCC2(CCN(C(=O)c3ccco3)CC2)C1`, which AC50 is on record?
Its AC50 is “inactive”.

Which AC50 does the source give for `CCCCC(C=O)NC(=O)C(CC(C)C)NC(=O)OCc1ccccc1` (stereo unspecified) here?
The AC50 was “inactive”.

With `CC1=C(C(=O)OCc2ccccc2)C(c2cccnc2)c2c(n(C)c(=O)n(C)c2=O)N1` (stereo unspecified) as the compound, how does the AC50 read?
The AC50 was 4.47 µM (active).

For `CCCCOc1ccc(CNn2c(C)nc3ccccc3c2=O)cc1`, which AC50 is on record?
The AC50 was 4.47 µM (active).

Which AC50 does the source give for `CN(C)CC[C@H](c1ccc(Br)cc1)c1ccccn1` here?
The AC50 was “inactive”.

How did the activity, negative = inhibition turn out when `O=C(O)CSc1nc2ccccc2[nH]1` was run?
The activity, negative = inhibition was -8.67% [at 11.4 µM].

With `Nc1nc(Br)c2c(F)cccc2c1-c1ccc(Cl)cc1` as the compound, how does the AC50 read?
Its AC50 is 4.47 µM (active).

For `O=C1C[C@@H](O)[C@@H](O)[C@H]2[C@@H]3C(=O)N(Cc4ccc5c(c4)OCO5)C(=O)[C@@H]3CC[C@H]12`, which activity, negative = inhibition is on record?
The activity, negative = inhibition was -7.97% [at 11.4 µM] and -24% [at 11.4 µM].

For `CCOC(=O)C1=C(N)n2c(s/c(=C\c3ccco3)c2=O)=C(C(=O)OCC)C1c1ccco1` (stereo unspecified), which AC50 is on record?
The AC50 was 1.26 µM (active).

`Cc1noc(C)c1-c1cncnc1NC1CC1` was tested. Which activity, negative = inhibition did it give?
Its activity, negative = inhibition is 4.67% [at 2.29 µM].

How did the activity, negative = inhibition turn out when `COCCNc1nc(-c2c(C)noc2C)nc2ccccc12` was run?
Its activity, negative = inhibition is 15% [at 2.29 µM].

With `CN1CC[C@@]2(CCN3CCc4c(oc5ccccc45)[C@@H]3C2)N(C)C1=O` as the compound, how does the AC50 read?
Its AC50 is “inactive”.

Which AC50 does the source give for `O=C(NCC1CCC(C(=O)O)CC1)OCc1ccccc1` (stereo unspecified) here?
Its AC50 is “inactive”.

`C/C(CCN1CCc2nc(-c3ccccc3)c(-c3ccccc3)cc2C1)=N\O[C@@H](C)CN1CCCc2nc(C)c(C)cc21` was tested. Which activity, negative = inhibition did it give?
The activity, negative = inhibition was -19.9% [at 11.4 µM].

How did the activity, negative = inhibition turn out when `Oc1cc(O)c2c(c1)O[C@H](c1ccc(O)c(O)c1)[C@@H](O)[C@@H]2c1c(O)cc(O)c2c1O[C@@H](c1ccc(O)c(O)c1)[C@H](O)C2` was run?
The activity, negative = inhibition was -22.1% [at 11.4 µM].

`Cc1cc(CC(=O)O)n(C)c1C(=O)c1ccc(Cl)cc1` was tested. Which activity, negative = inhibition did it give?
Its activity, negative = inhibition is -17.2% [at 25.6 µM].

For `Cc1ccc(NC(=O)NNC(=O)Cn2nc(-c3ccccc3)c(-c3ccccc3)c(C#N)c2=O)cc1`, which AC50 is on record?
The AC50 was 3.16 µM (active).

With `O=C(NCCN1CCCC1)C1(S(=O)(=O)c2ccc(Cl)cc2)CC1` as the compound, how does the AC50 read?
The AC50 was “inactive”.

With `CC(=O)COc1ccc2c(C)c(C)c(=O)oc2c1` as the compound, how does the AC50 read?
The AC50 was 22.4 µM (active).

`S=c1[nH]nc(CCc2ccccc2)n1Cc1ccccc1` was tested. Which AC50 did it give?
The AC50 was 7.94 µM (active).

`O=C(NC(=S)Nc1cccc(Cl)c1N1CCCCC1)c1ccco1` was tested. Which AC50 did it give?
The AC50 was 5.01 µM (active).

How did the activity, negative = inhibition turn out when `CN(C)Cc1ccccc1-c1cncnc1NC1CC1` was run?
Its activity, negative = inhibition is 8.78% [at 2.29 µM].

Which AC50 does the source give for `O=C(COc1ccccc1Cl)Nc1cc(Cl)ccc1Oc1ccccc1` here?
The AC50 was 2.51 µM (active).

Which activity, negative = inhibition does the source give for `COc1cc(N[C@@H](C)CCCN)c2ncccc2c1` here?
Its activity, negative = inhibition is -33.6% [at 25.6 µM].

For `CCc1nnc(NC(=O)CCC(=O)N2CCN(c3ccccn3)CC2)s1`, which AC50 is on record?
Its AC50 is “inactive”.

With `Cn1cccc1C(=O)N1CCC2(CCCN(c3ccc(-c4ccccc4)cc3)C2)CC1` as the compound, how does the AC50 read?
The AC50 was 15.8 µM (active).

Which AC50 does the source give for `CCc1nc2cc(CC(=O)O)ccc2o1` here?
The AC50 was “inactive”.

Which activity, negative = inhibition does the source give for `C[C@@H](c1ccccc1)N1C(=O)[C@H]2[C@H]3[C@H](O)[C@H](O)C/C(=N/OCc4ccccc4)[C@H]3CC[C@@H]2C1=O` here?
Its activity, negative = inhibition is -20.1% [at 11.4 µM].

For `C=CCN=C1CC(C)(C)CC(=O)/C1=C(/O)CCC(=O)OC`, which AC50 is on record?
Its AC50 is “inactive”.

`COC(=O)[C@@H]1C[C@H]1[C@@H](NC(=O)c1cccnc1)c1ccccc1` was tested. Which AC50 did it give?
Its AC50 is “inactive”.

For `CCOc1ccc(C(=O)Nc2ccc(Cl)cn2)cc1Cl`, which AC50 is on record?
Its AC50 is “inactive”.

For `CC(C)(C)Cn1nc(-c2ccc(Cl)cc2)c2c(N)ncnc21`, which AC50 is on record?
Its AC50 is “inactive”.

With `CN(C)CCN(Cc1cccs1)c1ccccn1` as the compound, how does the AC50 read?
The AC50 was “inactive”.

For `Cc1cccc(C(=O)NNC(=O)C2CCCO2)c1` (stereo unspecified), which AC50 is on record?
Its AC50 is “inactive”.

`O=C(O)c1ccccc1C(=O)NNc1ccc(Cl)cc1` was tested. Which AC50 did it give?
Its AC50 is “inactive”.

`CCCNC(=O)OC[C@@H]1O[C@H](CCO/N=C\c2ccc(C(=O)N3[C@H](c4ccc(C)cc4)[C@@H](C)CC[C@H]3C(=O)OC)cc2)C=C[C@@H]1Oc1ccc(OC)cc1` was tested. Which AC50 did it give?
Its AC50 is 3.98 µM (active).

How did the AC50 turn out when `COc1ccccc1CN1CCCC2(CCN(C(=O)c3c(C)noc3C)CC2)C1` was run?
Its AC50 is “inactive”.

With `CCOc1cc(CNCCc2ccc(S(N)(=O)=O)cc2)cc(Cl)c1OCc1ccccc1` as the compound, how does the AC50 read?
The AC50 was 12.6 µM (active).

For `CC(C)NC(=O)N1CCCC2(CCN(C(=O)c3cc(C(F)(F)F)cc(C(F)(F)F)c3)CC2)C1`, which AC50 is on record?
The AC50 was “inactive”.

With `CCc1ccc(NC(=S)N2CCN(c3cccc(C(F)(F)F)c3)CC2)cc1` as the compound, how does the AC50 read?
The AC50 was “inactive”.

`CCN(CC)CCOC(=O)C1(c2ccc([N+](=O)[O-])cc2)CCCC1` was tested. Which AC50 did it give?
The AC50 was “inactive”.

With `CC1=C[N+](=O)c2ccccc2[N+]1=O` as the compound, how does the activity, negative = inhibition read?
The activity, negative = inhibition was -5.42% [at 11.4 µM].

With `COc1cccc(/C=N/NC(=O)C(=O)NCc2cccnc2)c1` as the compound, how does the AC50 read?
The AC50 was 22.4 µM (active).

`N#CC1=C(SCC(N)=O)NC2=C(C(=O)c3ccccc32)C1c1ccc(Cl)cc1` (stereo unspecified) was tested. Which AC50 did it give?
The AC50 was 6.31 µM (active).

How did the AC50 turn out when `CO/N=C(\C(=O)N[C@@H]1C(=O)N2C(C(=O)O)=C(COC(C)=O)CS[C@@H]12)c1csc(N)n1` was run?
The AC50 was “inactive”.

With `COc1ccc(OC)c2[nH]c(=O)c(CCNS(=O)(=O)c3ccc(C)cc3)cc12` as the compound, how does the AC50 read?
The AC50 was 3.55 µM (active).

`COCCn1c(=O)c(-c2ccc(OC)cc2)nc2cnc(N3CCOCC3)nc21` was tested. Which AC50 did it give?
The AC50 was “inactive”.

With `CNc1nc(-c2cccc(NS(C)(=O)=O)c2)nc2ccccc12` as the compound, how does the activity, negative = inhibition read?
Its activity, negative = inhibition is 27.5% [at 2.29 µM].

With `C[C@H](NCCC(c1ccccc1)c1ccccc1)c1ccccc1` as the compound, how does the AC50 read?
Its AC50 is “inactive”.

How did the AC50 turn out when `Cc1cc(NC(=O)COc2ccc(Cl)cc2Cl)n(-c2ccccc2)n1` was run?
Its AC50 is 2.51 µM (active).

For `C[C@@](N)(Cc1ccc(O)cc1)C(=O)O`, which AC50 is on record?
The AC50 was “inactive”.

How did the AC50 turn out when `O=[n+]1c2c(n([O-])c3cc(F)c(F)cc31)CCCC2` was run?
The AC50 was “inactive”.

With `CCCC1(C)Nc2ccccc2-c2nc3ccccc3n21` (stereo unspecified) as the compound, how does the AC50 read?
Its AC50 is 3.98 µM (active).

How did the activity, negative = inhibition turn out when `CN(C)CCN(c1ccccn1)c1ccccn1` was run?
Its activity, negative = inhibition is 0.501% [at 11.4 µM].

`N#C/C(=C(/O)CN1CCCCC1)c1nc(-c2ccc(Cl)cc2)cs1` was tested. Which AC50 did it give?
The AC50 was “inactive”.

For `Cc1ccc(N(Cc2ccc([N+](=O)[O-])cc2)C(=O)c2ccco2)cc1`, which AC50 is on record?
The AC50 was 3.16 µM (active).
